Cycloheximide cs: counter-screen for Shiga toxin inhibitors: cycloheximide protein synthesis inhibition; cell reporter, cycloheximide protein synthesis inhibition counterscreen; max response, %; hit rate 12% among 300,000; AID 2314; in the data active means max response mostly above about 13%, no sharp cut-off; inactive means mostly below about 14%; further: read at 38.3 µM for the half of the compounds with a filed dose
Pf growth 96h: P. falciparum growth inhibition at 96 hours; P. falciparum luciferase reporter growth, 96 h; Potency, µM (titrated, usually from 28.7 µM), most hits filed as inhibitors; hit rate 6.9% among 320,000; AID 504834
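Plates of compound plus infected erythrocytes (2% hematocrit, 0.05% parasitemia final) incubate 96 hours, 37 C, 5% CO2. Detection reagent added; reduced luminescence from the parasites' luciferase reporter flags inhibition.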
AMA1-RON2 inh: disrupts binding of P. falciparum AMA1 to RON2; AlphaScreen AMA1-biotinylated RON2 peptide binding; Potency, µM (titrated, usually from 58.2 µM), actives largely listed as inhibitors; hit rate 0.2% among 360,000; further: nearly all actives have a fitted effect of over 45% in size
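AMA1 (3D7) with his tag at 25 nM final met compounds first, then biotinylated RON2 peptide at 25 nM; detection used donor plus acceptor beads, 10 µg/mL apiece, read by AlphaScreen after 30 min at room temperature.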
Shiga inhibitor: inhibitors of Shiga toxin in Vero cells. Vero cells, Shiga toxin protein synthesis inhibition reporter. inhibition, % at 38.7 µM. hit rate 9.2% among 290,000. AID 2315; in the data active means inhibition mostly above about 28%, no sharp cut-off; inactive means mostly below about 43%
Pf growth 48h: P. falciparum growth inhibition at 48 hours (one generation); P. falciparum luciferase growth in erythrocytes, 48 h; Potency, µM (top dose mostly 28.7 µM), usual class: inhibitors; hit rate 5.9% among 310,000; AID 504832
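Read-out is firefly luciferase luminescence from an integrated reporter in P. falciparum, so falling signal marks reduced parasite growth. Infected erythrocytes were at 2% hematocrit and 0.1% parasitemia (final) in Albumax-supplemented RPMI 1640.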
HCV inhibitor: HCV inhibition | Huh7.5.1 HCVcc-Cre infection, luciferase reporter, 44 h | Potency, µM (top dose mostly 41.8 µM), most hits filed as inhibitors | hit rate 3.4% among 340,000
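Cells seeded at 1,000/well and cultured 4 h, then compounds added followed by HCVcc-Cre virus (~0.5 moi). After 44 h further culture, luciferase substrate was added, plates held 15 min at room temperature, and luminescence read for 15 sec.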
Of the large screens only hits and unclear results are named; the others gave an inactive call. Hits are enriched below; roughly 21% of the tested compounds scored in any of these assays. Unless noted, the call rests on the fitted dose curve; in most records, active means well fitted curve in the direction sought with a large enough effect; inconclusive means small, poorly fitted or top-dose-only effect, or another doubt; inactive means no such curve, though single readings can be large; an effect the other way counts as inactive or inconclusive.

Cc1[nH]n(C(N)=S)c(=O)c1N=Nc1cccc(C(F)(F)F)c1	Pf growth 96h inconclusive, Shiga inhibitor 32, Pf growth 48h 1.3µM
Cc1ccc(C2=NN=C(NC(=O)CSc3nncn3C)SC2)cc1	Pf growth 48h inconclusive, HCV inhibitor inconclusive
O=C(NCCc1ccccc1Cl)C1CCC(=O)N(CC2CCCCC2)C1 (centres undefined)	Pf growth 96h 13µM
COc1ccc(N=C2SC(CC(=O)Nc3ccccc3)C(=O)N2Cc2ccco2)cc1 (centres undefined)	Pf growth 96h inconclusive, Shiga inhibitor 39.4, Pf growth 48h inconclusive
CCOC(=O)Cc1cc(=O)[nH]c(Nc2nc3ccccc3o2)n1	Pf growth 96h inconclusive, Shiga inhibitor 77, Pf growth 48h inconclusive
c1cc(CSc2nnc(-c3ccc4c(c3)OCO4)o2)ccn1	Cycloheximide cs 44, Shiga inhibitor 88
CC(=NNC(=S)Nc1cccc(C)c1)c1ccccn1	HCV inhibitor 10µM (no result: Cycloheximide cs, Pf growth 96h, Shiga inhibitor, Pf growth 48h)
COc1ccc(N2CCC(CNC(=S)Nc3cccc(C)c3)C2)cc1 (centres undefined)	AMA1-RON2 inh inconclusive, Pf growth 48h 13µM
COc1ccccc1N1C(=O)NC(=O)/C(=C/c2ccc3c(c2)Cc2ccccc2-3)C1=O	Shiga inhibitor 45.0
C[C@H]1CN([C@@H](C)CO)S(=O)(=O)c2ccc(Br)cc2O[C@@H]1CN(C)Cc1cccc(F)c1	none (no result: Cycloheximide cs, Pf growth 96h, Shiga inhibitor, Pf growth 48h, HCV inhibitor)
COc1ccccc1C(=O)OCC(=O)c1cccc([N+](=O)[O-])c1	Cycloheximide cs 28
COc1cccc(NC(=O)CSc2nc(O)c(C)c(=O)n2-c2ccc(C)cc2)c1	Pf growth 96h 10µM, HCV inhibitor inconclusive
Cc1onc(-c2ccccc2)c1NC(=O)N(CCC#N)Cc1cccs1	none
Cc1ccc(NC(=O)CSc2nc(O)cc(=O)n2-c2ccc(C)cc2)cc1	Pf growth 96h inconclusive, Pf growth 48h 13µM
COc1ccccc1OCC(=O)N/N=C/C=C/c1ccc([N+](=O)[O-])o1	Cycloheximide cs 19, Pf growth 96h 1.5µM, Pf growth 48h 4.1µM, HCV inhibitor inconclusive
Cc1cc(CNC(=O)CC2C(=O)NCCN2CC(c2ccccc2)c2ccccc2)on1 (centres undefined)	Pf growth 96h 15µM
O=C(CNc1cccc(S(=O)(=O)N2CCCC2)c1)Nc1cccc(Br)c1	Pf growth 96h 4.1µM, Pf growth 48h 5.2µM, HCV inhibitor inconclusive (no result: Cycloheximide cs, Shiga inhibitor)
CC(OC(=O)COc1ccc(C#N)cc1)C(=O)Nc1ccc(Cl)cn1 (centres undefined)	none (no result: Cycloheximide cs, Shiga inhibitor)
O=C(N/N=C/c1ccc2c(c1)OCO2)c1cc2ccccc2o1	Cycloheximide cs 12
CC(=O)Nc1ccc(Nc2nnc(-c3ccc(C)c(S(N)(=O)=O)c3)c3ccccc23)cc1	Pf growth 48h inconclusive
O=C(Nc1ccc2c(c1)OCCO2)C(CCc1ccccc1)N1CCC(Cc2ccccc2)CC1 (centres undefined)	none (no result: Cycloheximide cs, Pf growth 96h, Shiga inhibitor, Pf growth 48h, HCV inhibitor)
CCOCc1cnc(C)nc1NCC(=O)c1c(C)[nH]c2ccc(OC)cc12	Pf growth 96h 0.41µM (no result: Pf growth 48h)
C(=C\c1ccccc1)/CN1CCN(C(c2ccccc2)c2nnnn2Cc2ccccc2)CC1 (centres undefined)	none (no result: Cycloheximide cs, Pf growth 96h, Shiga inhibitor, Pf growth 48h, HCV inhibitor)
COc1ccc(C2c3[nH]c4ccccc4c3C[C@H]3C(=O)N(C4CCN(Cc5ccccc5)CC4)CC(=O)N23)cc1OC (some centres undefined)	Pf growth 96h 1.5µM, Pf growth 48h 1.5µM, HCV inhibitor inconclusive
NC(=O)NC(=O)COC(=O)CCSc1ccccc1	AMA1-RON2 inh inconclusive
O=C(Nc1ccn(C2CCC(CO)O2)c(=O)n1)c1ccccc1 (centres undefined)	none (no result: Cycloheximide cs, Pf growth 96h, Shiga inhibitor, Pf growth 48h, HCV inhibitor)
CCOC(=O)c1[nH]c2ccc(Br)cc2c1NC(=O)CCN1CCCCC1	Pf growth 96h inconclusive, Pf growth 48h inconclusive (no result: AMA1-RON2 inh, HCV inhibitor)
COc1ccc(OCC(O)CN2CCN(Cc3ccc4c(c3)OCO4)CC2)cc1 (centres undefined)	none
OCCCN1CCN(CCCOc2ccccc2-c2ccccc2)CC1	Pf growth 96h 10.4µM, Pf growth 48h inconclusive
CN(C)c1ccc(N2C(=O)CSC2=S)cc1	Cycloheximide cs 19.3, Pf growth 96h 5.22µM, Shiga inhibitor 61.9
COc1cc(/C=C2\SC(=Nc3ccccc3OC)NC2=O)ccc1O	Cycloheximide cs 16.0
O=C(CSc1nnc(SCC(=O)c2ccco2)s1)c1ccco1	none

High-throughput results from PubChem.
